# Measured values as given in PubChem BioAssay.
# Molecular target: Torsin-1A-interacting protein 1 (Homo sapiens) (UniProt Q5JTV8)
# Test: compound microarray binding of lysate hLAP1 – cell lysate, small-molecule microarray, COS7 lysate, 635/667 nm fluorescence, primary screen (AID 1116)
# Conditions: 635 nm fluorescence, higher = more signal
# Torsin-1A-interacting protein 1 (Homo sapiens), sequence (Q5JTV8 whole entry, looked up): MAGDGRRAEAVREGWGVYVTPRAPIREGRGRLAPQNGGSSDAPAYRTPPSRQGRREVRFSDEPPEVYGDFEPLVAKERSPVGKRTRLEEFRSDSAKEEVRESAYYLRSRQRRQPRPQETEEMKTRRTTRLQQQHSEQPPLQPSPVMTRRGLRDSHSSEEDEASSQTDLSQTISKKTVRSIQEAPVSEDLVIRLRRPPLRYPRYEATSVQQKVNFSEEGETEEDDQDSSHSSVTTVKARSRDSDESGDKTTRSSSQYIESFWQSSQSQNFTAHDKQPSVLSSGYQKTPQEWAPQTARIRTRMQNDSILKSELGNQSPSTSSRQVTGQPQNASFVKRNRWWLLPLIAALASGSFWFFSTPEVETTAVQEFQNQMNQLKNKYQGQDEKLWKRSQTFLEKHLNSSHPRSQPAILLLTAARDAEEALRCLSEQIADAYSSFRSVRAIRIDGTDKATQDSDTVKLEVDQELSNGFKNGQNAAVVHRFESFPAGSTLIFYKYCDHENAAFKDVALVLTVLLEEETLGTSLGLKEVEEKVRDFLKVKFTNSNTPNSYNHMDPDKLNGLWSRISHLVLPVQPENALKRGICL
row,Compound,composite z-score
1,CO[C@H]1COC(=O)[C@@H](C)COC(=O)[C@H](Cc2ccccc2)NC(=O)CC=C[C@H]1C,-0.115
2,C=CCC(OC(C)=O)[C@@H]1[C@@H](N(Cc2cccc3ccccc23)C(=O)c2ccc(C)cc2)c2cc(OCCCO)ccc2N1C(=O)c1ccc(-c2ccccc2)cc1 (stereo partly drawn),-0.144
3,CC(C)[C@H]1NC(=O)[C@@]23C(=O)N[C@@H](Cc4ccccc4)C2[C@H](C)[C@@]2(C)O[C@H]2C3/C=C/C/C=C\CNC(=O)[C@H](C)NC1=O (stereo partly drawn),-0.198
4,CO[C@H]1COC(=O)[C@@H](Cc2ccccc2)NC(=O)[C@@H](C)COC(=O)CC=C[C@@H]1C,-0.0159
5,CN1CCC(CCCO)=CC1C1CC1 (stereo not drawn),-0.434
6,CC(C)[Si]1(C(C)C)OCc2cc(C3CC3)nc(-c3ccccc3)c21,-0.694
7,O=C1c2ccccc2[C@](Cc2ccccc2I)(C(=O)O)[C@H](c2ccc(CO)cc2)N1C1CCCCC1,1.5
8,C[C@@H]1NC(=O)CC=C[C@@H](C)[C@@H]2C=C[C@H](O)[C@@H](COC(=O)[C@H](C)NC(=O)CC=C[C@@H](C)[C@@H]3C=C[C@H](O)[C@@H](COC1=O)O3)O2,-0.166
9,C=CCc1cccc([C@@H]2[C@@H](C)CC[C@H]3C(=O)N4[C@H](c5cccc(CC=C)c5)[C@@H](C)CC[C@H]4C(=O)N23)c1,0.373
10,C=CC[C@@]12N=C(c3ccc(OCCCO)cc3)O[C@@H]1c1ccccc1CN(Cc1ccccc1)C2=O,1.08
11,COc1ccc([C@H]2C[C@H]3C(Br)=C[C@]2(OC)C(=O)[C@]32CO2)cc1,0.42
12,C=CCOC(=O)[C@@H]1[C@H]2C(=O)O[C@H](c3ccccc3)[C@H](c3ccccc3)N2[C@H](c2ccc(OCCOC(=O)[C@H]3C[C@H]4C(=O)N5CCC[C@H]5C(=O)N4[C@H]3c3ccc(O)cc3)cc2)[C@@]12C(=O)Nc1ccccc12,0.87
13,CC(=O)NCCCC[C@@H]1NC(=O)[C@@H]2C[C@H](C(=O)NCc3ccc(F)cc3)[C@H](c3cccc(OCCO)c3)N2C1=O,0.436
14,O=C(CS)NCCCCCNC(=O)[C@H]1C[C@H]2C(=O)N3CCC[C@H]3C(=O)N2[C@H]1c1ccc(O)cc1,2.97
15,C=C(COC)/C(=C/C[C@H](OC(C)=O)c1ccc(OCCO)cc1)c1cnc2ccccc2c1,0.458
16,COc1cc([C@@H]2N[C@H](C(=O)O)Cc3c2[nH]c2ccccc32)cc(OC)c1OC,0.0517
17,C=CC[C@@]1(C(=O)N2CCOCC2)N=C(c2ccc(OCCCO)cc2)O[C@@H]1c1ccccc1,1.68
18,COCCOC(=O)N1C(=O)[C@@]2(c3cc(C#CC4=CCCCC4)ccc31)[C@H](c1ccc(O)cc1)N1[C@H](c3ccccc3)[C@H](c3ccccc3)OC(=O)[C@H]1[C@@H]2C(=O)N1CCCCCCC1,0.691
19,COCCOC(=O)N1C(=O)[C@@]2(c3cc(C#CC4=CCCCC4)ccc31)[C@H](C(=O)NC[C@H](O)c1ccccc1)[C@H]1C(=O)O[C@H](c3ccccc3)[C@H](c3ccccc3)N1[C@@H]2c1ccccc1OCCO,0.814
20,C=CC[C@]1(C(=O)NCC(O)CO)N=C(c2ccc(OCCCO)cc2)O[C@H]1c1ccccc1 (stereo partly drawn),3.97
21,C=CCC(OC(C)=O)[C@@H]1[C@@H](N(Cc2cc3ccccc3o2)C(=O)c2ccc(C)cc2)c2cc(OCCCO)ccc2N1C(=O)c1ccc2ccccc2n1 (stereo partly drawn),-0.0354
22,CC(C)NC(=O)[C@@]1(Cc2ccccc2I)c2ccccc2C(=O)N(C2CCCCC2)[C@H]1c1ccc(CO)cc1,0.977
23,C=C[C@H](OC)[C@@H](OC(=O)Nc1ccc(SC)cc1)c1ccc(OC)c(O)c1,0.324
24,CCc1cccc(NC(=O)O[C@H]2[C@H](OC(=O)Nc3ccccc3)[C@@H](OC(=O)Nc3ccccc3)[C@@H](OC)O[C@@H]2CO)c1,2.41
25,COCCOC(=O)N1C(=O)[C@@]2(c3cc(C#CCC(C(=O)OC)C(=O)OC)ccc31)[C@H](C(=O)N1CCN(c3ncccn3)CC1)[C@H]1C(=O)O[C@H](c3ccccc3)[C@H](c3ccccc3)N1[C@@H]2c1ccc(O)cc1,0.518
26,COc1ccc(-c2cc3c(c(-c4ccccc4)n2)[Si](C(C)C)(C(C)C)O[C@H]3c2ccccc2)cn1,-0.126
27,CCC(=O)[C@]12O[C@@]3([C@@H]4C(=O)OCC[C@@H]41)N(Cc1ccccc1)C(C)=C(C(=O)OC)[C@@H](c1ccccc1)N3C2=O,-0.398
28,CO[C@@H]1COC(=O)[C@H](C)NC(=O)CC=C[C@@H](C)[C@H](NS(=O)(=O)c2ccc(C)cc2)COC(=O)CC=C[C@@H]1C,0.117
